Compound activity as filed in PubChem BioAssay.
MITF inh: blocks human microphthalmia-associated transcription factor; O75030; AlphaScreen MITF homodimerization, bead proximity signal; inhibition, % at 2.6 µM; hit rate 0.91% among 650,000; in the data active = inhibition above about 50%;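 note: 0% = vehicle wells with protein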
TEAD-YAP block: TEAD-YAP interaction inhibition. HEK-TIYL cells, TEAD-Gal4/YAP UAS-luciferase luminescence. inhibition, % at 9.12 µM. hit rate 1.4% among 640,000; in the data active = inhibition above about 32%;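 note: 0% = median of test compound wells and 100% = reference inhibitor wells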
GPR151 activ: human GPR151 activation; Q8TDV0; PathHunter beta-arrestin GPR151 cells, luminescence; activation, % at 11.2 µM; hit rate 1% among 650,000; AID 1508602; in the data active = activation above about 4.9%;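 note: 0% = median of compound wells and 100% = cells with positive control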
FBW7 act: activators of human E3 ligase FBW7. Q969H0. AID 1259310. AlphaScreen FBW7–phospho-cyclin E peptide binding, activator screen. normalized activity (activation), % at 26.1 µM. hit rate 0.13% among 650,000; in the data active = normalized activity above about 1.9%;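 note: purified mutant Fbw7 with reduced substrate affinity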
GPR151 conf act: human GPR151 activation, confirmation screen. shares compounds with GPR151 activ. GPR151 PathHunter beta-arrestin cells, luminescence, 90 min; % of EA-reagent control over plate median. activation, % at 11.2 µM. 6,700 tested, under 10 active. AID 1508609;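 active = mean percent activation across replicates above the confirmation screen cutoff of 4.91%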
GPR119 ag: activates human GPR119 in a GPR151 counter-screen. shares compounds with GPR151 activ. GPR119 PathHunter beta-arrestin cells, luminescence, 90 min; 0 = compound-well median, 100 = enzyme-acceptor control. activation, % at 11.2 µM. hit rate 0.3% among 6,700;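 active = mean percent activation in the counterscreen above 29.09%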;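 note: counterscreen on off-target GPR119 to flag nonselective hits from the GPR151 activator screen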
Target sequence (Q8TDV5 whole entry, looked up): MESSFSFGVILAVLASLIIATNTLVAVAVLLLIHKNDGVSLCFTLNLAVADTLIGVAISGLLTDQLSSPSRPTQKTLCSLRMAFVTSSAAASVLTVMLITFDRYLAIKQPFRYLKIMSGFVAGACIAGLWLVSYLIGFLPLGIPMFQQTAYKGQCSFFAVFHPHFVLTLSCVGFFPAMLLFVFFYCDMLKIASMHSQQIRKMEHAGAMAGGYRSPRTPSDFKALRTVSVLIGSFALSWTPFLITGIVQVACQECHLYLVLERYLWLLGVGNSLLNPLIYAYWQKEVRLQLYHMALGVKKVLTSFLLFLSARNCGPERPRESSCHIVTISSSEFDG
Numbers without * were called inactive; nt = not tested or not shown. An excerpt weighted towards active compounds, which were near 3.5% of everything screened.

SMILES	MITF inh	TEAD-YAP block	GPR151 activ	FBW7 act	GPR151 conf act	GPR119 ag
Cc1ccc(Nc2nc3nonc3nc2N2CCCCC2)cc1C	10	10	0	0	nt	nt
Cc1ccc(-n2c(SCC(=O)N3CCCC3)nc3c(sc(=S)n3-c3ccccc3C)c2=O)cc1	39	3	0	0	nt	nt
Cc1nnc(NC(=O)COc2c(C)ccc(C)c2C)s1	11	-6	-1	0	nt	nt
O=C(Cn1[nH]c(=O)c2ccccc2c1=O)Nc1cccnc1	-14	1	19*	0	1	-4
O=C1NCC2=C1C(c1ccccc1O)Nc1ccccc1N2 (stereo not given)	5	-4	9.2*	0	0	9
CC(=O)c1ccc(NC2=C(N3CCCCC3)C(=O)c3ccccc3C2=O)cc1	3	-4	-2	0	nt	nt
COc1cccc(/C=N\NC(=O)CNc2ccc(C)cc2)c1O	-24	-3	0	0	nt	nt
CCOC(=O)c1ccccc1NC(=O)c1ccccc1OC(C)=O	6	0	-1	0	nt	nt
O=C(NN=C1CCCC1)C(O)(c1ccccc1)c1ccccc1	-6	-10	0	0	nt	nt
CCOC(=O)c1ccc(N(Cc2ccccc2)S(C)(=O)=O)cc1	13	8	1	0	nt	nt
CCOC(=O)c1cc(-c2ccc(C)cc2)n(CCC(=O)NCCOC)c1C	-19	4	1	0	nt	nt
Cc1ccc(N2C(=O)CC(NC34CC5CC(CC(C5)C3)C4)C2=O)cc1 (stereo not given)	-1	-6	-1	0	nt	nt
O=C(NCc1ccco1)C1CC12CCN(C(=O)c1cc(-c3ccccc3)no1)CC2 (stereo not given)	13	-12	2	0	nt	nt
COc1ccc(N2C(=O)CC(NCCNC(=O)c3ccc(Cl)cc3)C2=O)cc1 (stereo not given)	7	3	18*	0	0	12
Cc1c(Br)c(C(F)(F)F)nn1CC(=O)Nc1cccc(O)c1	-12	-1	10.0*	0	1	10
O=C1NCC2=C1C(c1ccccc1)Nc1ccccc1N2 (stereo not given)	0	-1	1	0	nt	nt
CSc1ccc(CNC(C)(C)CO)cc1	12	7	0	0	nt	nt
COc1ccccc1C(=O)Nc1cc(C(=O)c2ccccc2)ccc1N1CCOCC1	15	14	-2	0	nt	nt
CN(C)c1ccc(C(=O)N2CCOCC2)cc1	7	5	-1	1	nt	nt
CC1Cc2ccccc2N1S(=O)(=O)c1nnc(NC(=O)c2ccccc2)s1 (stereo not given)	4	6	0	0	nt	nt
CC(=O)Nc1cc(C(=O)c2ccccc2)ccc1N1CCOCC1	-1	4	6.1*	0	1	-4
CCN(CC)C(=O)C1CCCN(c2nc3ncnc(Nc4ccc(NC(C)=O)cc4)c3[nH]2)C1 (stereo not given)	3	12	0	0	nt	nt
Cc1ccccc1NCC(=O)N/N=C\c1cc(Br)cc(Cl)c1O	10	22	9.2*	0	-1	-8
O=c1[nH]c(/C=C/c2ccc(C(F)(F)F)cc2)nc(O)c1[N+](=O)[O-]	8	6	0	0	nt	nt
CCC(C)NC(=O)CCNS(=O)(=O)c1ccc2nc(-c3ccccc3)[nH]c2c1 (stereo not given)	6	-1	7.0*	0	1	-1
SMILES	MITF inh	TEAD-YAP block	GPR151 activ	FBW7 act	GPR151 conf act	GPR119 ag
COc1cc(/C=C2\SC(NC(C)=O)=NC2=O)ccc1OCc1ccc([N+](=O)[O-])cc1	-1	-14	1	0	nt	nt
Cc1ccc2c(c1)CC(C)N2S(=O)(=O)c1nnc(NC(=O)c2ccccc2F)s1 (stereo not given)	11	3	8.5*	0	-1	-10
Cc1cccc(C)c1-n1c(=S)sc2c(=O)n(-c3ccccc3)c(SCC(=O)c3ccccc3)nc21	-10	-3	6.1*	0	0	-2
CCCS(=O)(=O)c1ncc(Cl)c(C(=O)Nc2cccc(C)c2)n1	-6	31	7.4*	0	-1	0
COC(=O)c1ccc(C(=O)OC)c(NS(=O)(=O)c2ccc(OC)c(Cl)c2Cl)c1	12	-6	9.5*	1	1	-14
CC(=O)c1cccc(NC(=O)Cn2nc(C(F)(F)F)c(Cl)c2C)c1	18	2	1	0	nt	nt
C=CCNC(=O)CN(c1ccccc1F)S(=O)(=O)c1ccc(C)cc1	-5	-4	6.6*	0	0	1
CCOc1cc(C(=O)Nc2ccccc2N2CCOCC2)cc(OCC)c1OCC	-2	5	5.8*	0	0	-9
COc1ccc(O)c(/C=N/NC(=O)CCC(=O)Nc2cccc(C)c2)c1	30	23	8.7*	0	0	6
Cc1ccc(C(=O)N/N=C/c2cc([N+](=O)[O-])ccc2O)cc1	2	3	0	0	nt	nt
CC1CCCCN1c1ncccc1C(=O)NC1CCCC1 (stereo not given)	30	-4	6.4*	0	1	4
c1ccc(COC2CCCN(Cc3nc(-c4ccc5c(c4)OCO5)no3)C2)nc1 (stereo not given)	4	-14	16*	0	0	3
COc1ccc(CNC2C3CC4CC(C3)CC2C4)c(OC)c1 (stereo not given)	5	5	5.6*	0	0	-6
CN(C)c1ccc(CNC(C)(C)CO)cc1	14	2	5.1*	1	1	3
NC(=O)c1cc(-c2ccc3c(c2)OCO3)no1	0	3	5.7*	0	-1	-1
COc1ccc(NC(=O)Cc2nc3ccccc3[nH]2)cc1	3	38*	18*	0	1	10
CC1(C)C(=O)OC(c2ccccc2F)C2(CCCCC2)C1=O (stereo not given)	4	1	5.3*	0	0	-5
CCOc1ccc(NCC(=O)N/N=C/c2cc(OC)ccc2O)cc1	2	13	2	0	nt	nt
Cc1ccc([N+](=O)[O-])cc1NC(=O)Cc1ccc(F)cc1	7	0	5.4*	0	-1	-11
CSc1ncc(Cl)c(C(=O)Nc2ccc(C)c(C)c2)n1	-3	-3	9.9*	0	0	-8
COc1ccc(C2CC(C(F)(F)F)n3nc(C(=O)Nc4ccc(Cl)c(C(F)(F)F)c4)cc3N2)cc1 (stereo not given)	-1	-5	2	0	nt	nt
CCC(C)NC(=O)CN(c1cccc(C(F)(F)F)c1)S(=O)(=O)c1ccccc1 (stereo not given)	-10	6	10.0*	0	0	3
CCCCNS(=O)(=O)c1ccc(OC)c(Cl)c1Cl	-8	1	0	0	nt	nt
